Assay [1] deals with Tyrosine-protein kinase Fyn (Homo sapiens) (UniProt P06241). Conditions: at 1 µM.
The target of assay [2] is Tyrosine-protein kinase HCK (Homo sapiens) (UniProt P08631). The note with it: at 0.1 µM.
For assay [3] the target is unchanged. Conditions: at 1 µM.
The target in assay [4] is Insulin-like growth factor 1 receptor (Homo sapiens) (UniProt P08069). Conditions: at 0.1 µM.
Assay [5] shares this target. Conditions: at 1 µM.
Assay [6] addresses Insulin receptor (Homo sapiens) (UniProt P06213). The note with it: at 0.1 µM.
Assay [7] shares this target. The note with it: at 1 µM.
Assay [8] has as its target Insulin receptor-related protein (Homo sapiens) (UniProt P14616). Conditions: at 0.1 µM.
Assay [9] shares this target. The note with it: at 1 µM.
The target of assay [10] is T1, Tyrosine-protein kinase ITK/TSK (Homo sapiens) (UniProt Q08881).
T1 sequence (whole entry): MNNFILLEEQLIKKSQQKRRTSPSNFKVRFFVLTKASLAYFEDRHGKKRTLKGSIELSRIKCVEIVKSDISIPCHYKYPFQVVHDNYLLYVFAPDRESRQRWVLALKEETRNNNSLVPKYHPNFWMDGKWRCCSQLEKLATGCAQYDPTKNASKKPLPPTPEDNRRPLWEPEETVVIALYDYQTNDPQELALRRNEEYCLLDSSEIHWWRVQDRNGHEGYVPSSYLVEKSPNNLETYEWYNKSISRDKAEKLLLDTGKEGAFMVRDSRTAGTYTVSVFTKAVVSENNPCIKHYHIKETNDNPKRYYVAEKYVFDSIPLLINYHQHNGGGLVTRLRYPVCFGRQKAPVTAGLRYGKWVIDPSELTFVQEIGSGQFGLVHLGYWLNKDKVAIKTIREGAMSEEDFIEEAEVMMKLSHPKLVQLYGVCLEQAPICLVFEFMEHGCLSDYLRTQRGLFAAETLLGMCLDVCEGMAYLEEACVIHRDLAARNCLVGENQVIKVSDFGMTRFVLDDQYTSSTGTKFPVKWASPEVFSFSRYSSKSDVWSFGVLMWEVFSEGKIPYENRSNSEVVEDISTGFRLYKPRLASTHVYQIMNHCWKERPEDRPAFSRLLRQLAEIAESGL
Conditions: at 0.1 µM.

For assay [11], the target named is T1, Tyrosine-protein kinase ITK/TSK (Homo sapiens). The note with it: at 1 µM.
Assay [12] deals with Tyrosine-protein kinase JAK1 (Homo sapiens) (UniProt P23458). Conditions: at 0.1 µM.
Assay [13] shares this target. The note with it: at 1 µM.
For assay [14], the target named is Tyrosine-protein kinase JAK2 (Homo sapiens) (UniProt O60674). Conditions: at 0.1 µM.
Tyrosine-protein kinase JAK2 (Homo sapiens), sequence (O60674 whole entry): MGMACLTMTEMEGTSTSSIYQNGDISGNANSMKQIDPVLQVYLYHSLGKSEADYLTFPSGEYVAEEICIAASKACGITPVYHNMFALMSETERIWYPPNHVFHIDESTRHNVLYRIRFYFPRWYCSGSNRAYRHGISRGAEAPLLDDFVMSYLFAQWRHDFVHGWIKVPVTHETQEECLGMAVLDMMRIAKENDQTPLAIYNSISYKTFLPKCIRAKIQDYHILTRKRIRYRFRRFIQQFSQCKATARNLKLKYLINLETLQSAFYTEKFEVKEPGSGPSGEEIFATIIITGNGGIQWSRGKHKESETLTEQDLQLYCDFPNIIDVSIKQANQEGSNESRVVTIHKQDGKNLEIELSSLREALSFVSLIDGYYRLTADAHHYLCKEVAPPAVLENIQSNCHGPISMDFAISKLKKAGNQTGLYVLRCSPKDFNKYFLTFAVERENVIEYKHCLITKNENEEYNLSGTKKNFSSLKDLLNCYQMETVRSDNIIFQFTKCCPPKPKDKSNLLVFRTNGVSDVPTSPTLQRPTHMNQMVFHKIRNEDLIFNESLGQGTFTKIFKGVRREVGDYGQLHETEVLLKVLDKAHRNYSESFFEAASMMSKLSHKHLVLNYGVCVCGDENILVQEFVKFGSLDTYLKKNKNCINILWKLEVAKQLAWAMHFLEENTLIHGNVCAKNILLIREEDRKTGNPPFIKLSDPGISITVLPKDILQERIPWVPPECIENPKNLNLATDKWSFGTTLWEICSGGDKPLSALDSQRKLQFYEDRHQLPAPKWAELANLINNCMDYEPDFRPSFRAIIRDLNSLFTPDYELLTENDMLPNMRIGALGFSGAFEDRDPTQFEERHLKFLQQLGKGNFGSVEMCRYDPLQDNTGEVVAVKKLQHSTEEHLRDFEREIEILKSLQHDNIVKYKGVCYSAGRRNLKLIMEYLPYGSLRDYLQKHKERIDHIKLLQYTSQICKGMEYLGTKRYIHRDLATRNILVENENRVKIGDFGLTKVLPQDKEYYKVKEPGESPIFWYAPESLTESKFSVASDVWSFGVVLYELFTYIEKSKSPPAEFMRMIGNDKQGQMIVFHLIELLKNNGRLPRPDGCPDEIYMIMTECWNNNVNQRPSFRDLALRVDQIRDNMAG
For assay [15] the target is unchanged. Conditions: at 1 µM.
Assay [16] has as its target T2, Tyrosine-protein kinase JAK3 (Homo sapiens) (UniProt P52333).
T2 sequence (whole entry): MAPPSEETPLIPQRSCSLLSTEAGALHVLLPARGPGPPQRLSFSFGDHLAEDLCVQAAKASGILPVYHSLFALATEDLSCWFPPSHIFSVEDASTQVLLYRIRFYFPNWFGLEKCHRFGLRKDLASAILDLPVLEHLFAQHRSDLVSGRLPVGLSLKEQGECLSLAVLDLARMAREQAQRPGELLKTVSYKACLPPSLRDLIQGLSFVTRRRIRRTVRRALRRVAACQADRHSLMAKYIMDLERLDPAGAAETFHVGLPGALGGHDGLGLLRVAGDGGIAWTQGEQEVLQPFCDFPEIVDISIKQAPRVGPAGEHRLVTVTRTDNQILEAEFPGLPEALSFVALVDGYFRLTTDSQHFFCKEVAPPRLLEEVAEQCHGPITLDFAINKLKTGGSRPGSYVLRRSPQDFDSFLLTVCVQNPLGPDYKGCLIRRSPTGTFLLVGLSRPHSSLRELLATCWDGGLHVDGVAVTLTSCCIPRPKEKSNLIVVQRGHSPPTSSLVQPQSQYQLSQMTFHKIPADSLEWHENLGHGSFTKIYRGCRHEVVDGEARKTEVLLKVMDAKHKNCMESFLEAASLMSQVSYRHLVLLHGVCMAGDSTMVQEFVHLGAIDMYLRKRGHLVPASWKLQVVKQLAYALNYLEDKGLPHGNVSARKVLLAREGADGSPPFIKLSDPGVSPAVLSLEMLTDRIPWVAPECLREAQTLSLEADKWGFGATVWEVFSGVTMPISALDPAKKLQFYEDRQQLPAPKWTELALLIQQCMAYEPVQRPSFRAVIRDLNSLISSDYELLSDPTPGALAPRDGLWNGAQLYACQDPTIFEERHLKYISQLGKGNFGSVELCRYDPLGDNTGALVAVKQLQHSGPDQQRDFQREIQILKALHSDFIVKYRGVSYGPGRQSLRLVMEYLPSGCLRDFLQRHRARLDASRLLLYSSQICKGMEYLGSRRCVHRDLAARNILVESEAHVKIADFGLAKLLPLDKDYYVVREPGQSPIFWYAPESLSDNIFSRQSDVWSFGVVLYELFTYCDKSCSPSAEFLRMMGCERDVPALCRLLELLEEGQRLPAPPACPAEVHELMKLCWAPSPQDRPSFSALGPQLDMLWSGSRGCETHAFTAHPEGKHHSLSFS
The note with it: at 0.1 µM.

In assay [17] the target is T2, Tyrosine-protein kinase JAK3 (Homo sapiens). The note with it: at 1 µM.
For assay [18], the target named is Vascular endothelial growth factor receptor 2 (Homo sapiens) (UniProt P35968). Conditions: at 0.1 µM.
Assay [19] shares this target. Conditions: at 1 µM.
Assay [20] concerns the target Mast/stem cell growth factor receptor Kit (Homo sapiens) (UniProt P10721). Conditions: at 0.1 µM.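 Note: values are mean inhibition of KIT, from the GSK PKIS dataset.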

This is an account of results in ChEMBL document CHEMBL1961873, “Compounds: GSK PKIS; Assays: Nanosyn kinase panel” (2012).

The structures appear in SMILES notation.

Insulin receptor-related protein (Homo sapiens), sequence (P14616 27-742 limits assumed): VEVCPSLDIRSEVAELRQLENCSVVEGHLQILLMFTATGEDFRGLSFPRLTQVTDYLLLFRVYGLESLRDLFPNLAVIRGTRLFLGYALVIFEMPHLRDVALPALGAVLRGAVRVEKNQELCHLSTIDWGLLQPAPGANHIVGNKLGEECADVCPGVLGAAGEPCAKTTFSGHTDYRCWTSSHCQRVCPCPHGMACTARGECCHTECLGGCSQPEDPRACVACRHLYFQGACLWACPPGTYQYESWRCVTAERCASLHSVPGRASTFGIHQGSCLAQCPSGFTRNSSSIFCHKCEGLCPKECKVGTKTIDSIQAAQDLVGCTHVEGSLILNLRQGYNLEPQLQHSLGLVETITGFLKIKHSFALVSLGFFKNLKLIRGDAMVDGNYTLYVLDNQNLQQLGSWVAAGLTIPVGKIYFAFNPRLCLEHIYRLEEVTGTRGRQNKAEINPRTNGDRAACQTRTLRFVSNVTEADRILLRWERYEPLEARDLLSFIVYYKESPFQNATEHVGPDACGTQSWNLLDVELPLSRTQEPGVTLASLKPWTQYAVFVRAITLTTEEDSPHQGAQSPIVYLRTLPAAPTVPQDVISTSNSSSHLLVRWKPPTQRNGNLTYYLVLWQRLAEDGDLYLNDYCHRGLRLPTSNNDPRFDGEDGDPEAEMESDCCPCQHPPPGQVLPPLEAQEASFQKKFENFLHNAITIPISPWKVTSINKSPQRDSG
Insulin receptor-related protein (Homo sapiens), sequence (P14616 747-1297 limits assumed): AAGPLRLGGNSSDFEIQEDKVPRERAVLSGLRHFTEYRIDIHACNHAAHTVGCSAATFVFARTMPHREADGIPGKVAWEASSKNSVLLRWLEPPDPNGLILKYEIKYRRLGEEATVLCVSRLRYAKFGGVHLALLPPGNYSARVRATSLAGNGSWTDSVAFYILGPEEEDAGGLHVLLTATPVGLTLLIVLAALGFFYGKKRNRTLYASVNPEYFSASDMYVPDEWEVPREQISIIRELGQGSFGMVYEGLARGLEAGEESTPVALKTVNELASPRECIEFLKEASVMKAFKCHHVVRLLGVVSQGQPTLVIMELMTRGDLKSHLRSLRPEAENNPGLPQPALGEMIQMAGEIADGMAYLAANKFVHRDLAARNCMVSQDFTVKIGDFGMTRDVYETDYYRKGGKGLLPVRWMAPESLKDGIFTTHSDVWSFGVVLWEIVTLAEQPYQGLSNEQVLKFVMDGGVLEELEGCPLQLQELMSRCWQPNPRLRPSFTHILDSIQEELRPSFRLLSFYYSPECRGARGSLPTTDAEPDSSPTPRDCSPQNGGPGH
Tyrosine-protein kinase HCK (Homo sapiens), sequence (P08631 2-526 limits assumed): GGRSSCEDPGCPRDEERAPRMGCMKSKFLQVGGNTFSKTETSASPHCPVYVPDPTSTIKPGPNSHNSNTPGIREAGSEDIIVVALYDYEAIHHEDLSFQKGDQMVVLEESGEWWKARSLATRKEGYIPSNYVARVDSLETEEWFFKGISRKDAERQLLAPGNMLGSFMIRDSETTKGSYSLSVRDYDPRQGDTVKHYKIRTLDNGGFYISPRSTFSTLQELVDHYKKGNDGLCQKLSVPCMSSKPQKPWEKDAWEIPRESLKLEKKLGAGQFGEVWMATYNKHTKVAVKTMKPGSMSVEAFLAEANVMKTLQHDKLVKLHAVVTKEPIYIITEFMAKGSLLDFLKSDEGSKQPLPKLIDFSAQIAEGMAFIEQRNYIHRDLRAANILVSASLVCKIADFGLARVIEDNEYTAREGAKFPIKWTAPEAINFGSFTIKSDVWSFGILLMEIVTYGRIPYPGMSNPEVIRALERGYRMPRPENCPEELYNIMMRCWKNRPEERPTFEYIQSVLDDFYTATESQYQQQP
Mast/stem cell growth factor receptor Kit (Homo sapiens), sequence (P10721 whole entry): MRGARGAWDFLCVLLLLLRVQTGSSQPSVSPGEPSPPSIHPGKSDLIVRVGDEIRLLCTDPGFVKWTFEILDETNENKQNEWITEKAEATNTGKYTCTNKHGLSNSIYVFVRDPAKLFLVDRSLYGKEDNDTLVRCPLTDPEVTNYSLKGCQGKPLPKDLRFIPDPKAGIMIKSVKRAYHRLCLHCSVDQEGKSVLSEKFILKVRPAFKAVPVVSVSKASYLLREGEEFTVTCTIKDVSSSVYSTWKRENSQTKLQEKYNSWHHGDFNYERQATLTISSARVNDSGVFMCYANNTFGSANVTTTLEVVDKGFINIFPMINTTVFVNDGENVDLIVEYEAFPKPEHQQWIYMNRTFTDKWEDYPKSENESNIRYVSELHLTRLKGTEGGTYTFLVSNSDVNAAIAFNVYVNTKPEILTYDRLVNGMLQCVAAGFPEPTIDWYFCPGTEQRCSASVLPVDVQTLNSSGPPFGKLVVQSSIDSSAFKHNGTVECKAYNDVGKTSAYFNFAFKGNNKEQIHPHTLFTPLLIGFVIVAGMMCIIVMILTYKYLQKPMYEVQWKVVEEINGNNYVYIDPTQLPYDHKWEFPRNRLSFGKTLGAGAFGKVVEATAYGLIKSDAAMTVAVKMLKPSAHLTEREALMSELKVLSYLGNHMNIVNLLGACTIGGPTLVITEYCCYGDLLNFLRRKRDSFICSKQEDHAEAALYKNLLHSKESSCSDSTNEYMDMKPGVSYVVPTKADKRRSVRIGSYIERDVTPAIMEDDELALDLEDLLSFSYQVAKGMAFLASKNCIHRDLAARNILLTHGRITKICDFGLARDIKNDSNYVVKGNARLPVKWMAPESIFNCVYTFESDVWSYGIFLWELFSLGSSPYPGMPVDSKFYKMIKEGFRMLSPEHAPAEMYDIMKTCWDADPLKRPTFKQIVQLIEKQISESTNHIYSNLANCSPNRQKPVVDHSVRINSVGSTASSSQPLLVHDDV
Tyrosine-protein kinase Fyn (Homo sapiens), sequence (P06241 2-537 limits assumed): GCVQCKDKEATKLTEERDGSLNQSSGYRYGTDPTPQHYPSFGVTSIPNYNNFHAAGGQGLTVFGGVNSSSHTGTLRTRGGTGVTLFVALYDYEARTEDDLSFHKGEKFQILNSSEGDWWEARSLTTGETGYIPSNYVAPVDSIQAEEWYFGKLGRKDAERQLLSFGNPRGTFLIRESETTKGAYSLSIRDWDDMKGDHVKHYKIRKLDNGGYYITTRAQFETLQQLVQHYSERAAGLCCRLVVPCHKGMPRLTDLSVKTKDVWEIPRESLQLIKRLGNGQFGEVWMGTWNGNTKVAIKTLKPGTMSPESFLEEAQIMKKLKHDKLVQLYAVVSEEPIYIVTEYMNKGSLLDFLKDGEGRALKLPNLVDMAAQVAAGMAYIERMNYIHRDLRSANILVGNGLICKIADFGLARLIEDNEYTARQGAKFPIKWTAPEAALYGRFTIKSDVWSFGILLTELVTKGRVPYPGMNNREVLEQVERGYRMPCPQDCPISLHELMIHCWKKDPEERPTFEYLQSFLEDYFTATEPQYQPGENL

Take `Fc1cccc(COc2ccc(Nc3ncnc4sc(-c5cccs5)cc34)cc2Cl)c1`: the inhibition was found to be 5.19% in [1]; 1.68% in assay [2]; 3.8% in assay [3]; 0.38% in assay [4]; 0.6% in assay [5]; 4.85% in [6]. Besides, the inhibition in assay [7] was 3.43%; in assay [8], -1.46%; in assay [9] it was -0.83%; in assay [10], 0.84%; in assay [11] it was 1.32%; in assay [12], -0.79%. In addition, the inhibition in [13] is -0.37%; in [14], -0.63%; in assay [15], 0.58%; in [16], 1.46%; in assay [17] it was 1.31%; in [18], 4.41%. The inhibition was 7.67% in assay [19] and 9.52% in assay [20].
Regarding `COc1cc2ncn(-c3cc(OCc4ccccc4Cl)c(C(N)=O)s3)c2cc1OC`, the inhibition in assay [1] was 23.5%; in assay [2], 4.09%; in [3] it was 27.1%; in assay [4], 2.22%; in [5], 2.52%; in [6] it was 4.5%. Also, the inhibition in assay [7] is 7.12%; in assay [8], -1.76%; in assay [9], 0.06%; in assay [10], 0.4%; in assay [11], 3.19%; in [12] it was 0.17%. The inhibition in assay [13] was found to be 5.86%; in assay [14] it was 0.18%; in [15], 0.34%; in [16], 0.35%; in [17], 4.86%; in assay [18], 12.2%. Besides, the inhibition in assay [19] stood at 53.9%; in [20], 0.54%.
As for `Cc1cccc(-c2n[nH]cc2-c2ccc3ncccc3n2)n1`, the inhibition was 6.38% in assay [1]; 0.57% in assay [2]; 5.58% in [3]; 1.27% in assay [4]; -0.01% in assay [5]; -0.03% in [6]. Further, the inhibition was 2.58% in assay [7]; -0.57% in assay [8]; -0.38% in [9]; 0.38% in [10]; 1.48% in assay [11]; -0.09% in assay [12]. The inhibition is 3.85% in assay [13]; -0.23% in [14]; -0.14% in [15]; 0.65% in [16]; 3.06% in assay [17]; 61.3% in assay [18]. Besides, the inhibition in assay [19] is 83.2%; in [20], -0.25%.
For `COc1cc2c(cc1Nc1nc(N3CCc4ccccc43)c3cc[nH]c3n1)N(C(=O)CN(C)C)CC2`, the inhibition in assay [1] was determined as 1.51%; in [2], 5.42%; in assay [3], 10%; in assay [4] it was 103%; in assay [5], 98.4%; in assay [6] it was 93%. In addition, the inhibition in assay [7] was 91%; in [8], 72.3%; in assay [9] it was 90.3%; in [10], 0.83%; in assay [11], 1.52%; in assay [12], -0.01%. Further, the inhibition is -3.36% in assay [13]; 1.69% in assay [14]; 0.18% in assay [15]; 0.19% in assay [16]; 0.18% in assay [17]; 1.11% in [18]. In addition, the values for the inhibition in [19] and in [20] were 0.21% and 3.11%, respectively.
For `CCN1CCC(CC(=O)Nc2n[nH]c3nc(-c4cccs4)c(Br)cc23)CC1`, the inhibition is -1.4% in assay [1]; -0.44% in assay [2]; 0.93% in assay [3]; -1.09% in assay [4]; 1.31% in [5]; -0.61% in [6]. Besides, the inhibition was -1.43% in [7]; -2.33% in [8]; 0.01% in assay [9]; -0.21% in [10]; 0.48% in assay [11]; -7.81% in assay [12]. Also, the inhibition is -3.93% in assay [13]; -1.09% in assay [14]; -2.38% in assay [15]; 0.48% in assay [16]; 2.19% in assay [17]; 1.49% in assay [18]. For the same compound, the inhibition in assay [19] was 15.5%; in assay [20] it was -4.07%.
In the case of `O=C1NC(=O)C(c2cccc(Cl)c2)=C1Nc1ccc(O)c(Cl)c1`, the inhibition in [1] is 2.24%; in assay [2], 1.14%; in [3], 3.34%; in [4], -1.68%; in assay [5] it was 2.43%; in assay [6], 4.11%. The inhibition amounted to 6.7% in assay [7]; 1.1% in [8]; 0.03% in assay [9]; 0.25% in assay [10]; 1.28% in assay [11]; 2.54% in [12]. For the same compound, the inhibition in assay [13] was 7.81%; in [14] it was 0.65%; in assay [15] it was 2.24%; in assay [16] it was 3.49%; in assay [17], 51.4%; in assay [18] it was 3.41%. For the same compound, the inhibition in [19] was 20.1%; in assay [20] it was -3.91%.
Take `Cc1ccc(C(=O)NC2CCCCC2)cc1-c1ccc(C(=O)NCC2CC2)cc1`: the inhibition came out at 0.78% in assay [1]; 5.78% in assay [2]; 7.52% in [3]; 1.73% in assay [4]; 5.21% in [5]; 3.35% in assay [6]. For the same compound, the inhibition in assay [7] was determined as 1.48%; in assay [8], 3.13%; in assay [9], 2.14%; in assay [10], 1.95%; in assay [11], 2.35%; in assay [12], 9.94%. Besides, the inhibition was found to be 9.1% in assay [13]; 3.28% in assay [14]; 4.08% in assay [15]; 0.78% in assay [16]; 3.02% in assay [17]; 7.88% in assay [18]. In addition, the results for the inhibition in assay [19] and in [20] were 8.4% and 4.54%, respectively.

As a reminder, the inhibition is the drop in the measured response relative to a control, in per cent.
